Experimental data from PubChem BioAssay (NCATS).
Inconclusive results are not listed. A call without a number means that no potency is given here. Unmarked numbers belong to inactive results. The source made the active and inactive calls. Calls come from the whole dose curve; as a rule, active = well fitted curve in the direction sought with a large enough effect; inconclusive = small, poorly fitted or top-dose-only effect, or another doubt; inactive = no such curve, though single readings can be large; an effect the other way counts as inactive or inconclusive.

Columns and labels:
[1] = target: Rap guanine nucleotide exchange factor 3 (Homo sapiens) (UniProt O95398); experiment: Confirmatory qHTS for antagonist of cAMP-regulated guanine nucleotide exchange factor 3 (EPAC1) (AID 1645880); conditions: EPAC1 Rap1B-BODIPY-GDP exchange, fluorescence; activity, negative = inhibition: at 115 µM (top of the series); note: nearly all actives have a fitted effect of over 55% in size; note: potency is the fitted concentration of half-maximal effect
Sequence of Rap guanine nucleotide exchange factor 3 (Homo sapiens) (O95398 whole entry, looked up): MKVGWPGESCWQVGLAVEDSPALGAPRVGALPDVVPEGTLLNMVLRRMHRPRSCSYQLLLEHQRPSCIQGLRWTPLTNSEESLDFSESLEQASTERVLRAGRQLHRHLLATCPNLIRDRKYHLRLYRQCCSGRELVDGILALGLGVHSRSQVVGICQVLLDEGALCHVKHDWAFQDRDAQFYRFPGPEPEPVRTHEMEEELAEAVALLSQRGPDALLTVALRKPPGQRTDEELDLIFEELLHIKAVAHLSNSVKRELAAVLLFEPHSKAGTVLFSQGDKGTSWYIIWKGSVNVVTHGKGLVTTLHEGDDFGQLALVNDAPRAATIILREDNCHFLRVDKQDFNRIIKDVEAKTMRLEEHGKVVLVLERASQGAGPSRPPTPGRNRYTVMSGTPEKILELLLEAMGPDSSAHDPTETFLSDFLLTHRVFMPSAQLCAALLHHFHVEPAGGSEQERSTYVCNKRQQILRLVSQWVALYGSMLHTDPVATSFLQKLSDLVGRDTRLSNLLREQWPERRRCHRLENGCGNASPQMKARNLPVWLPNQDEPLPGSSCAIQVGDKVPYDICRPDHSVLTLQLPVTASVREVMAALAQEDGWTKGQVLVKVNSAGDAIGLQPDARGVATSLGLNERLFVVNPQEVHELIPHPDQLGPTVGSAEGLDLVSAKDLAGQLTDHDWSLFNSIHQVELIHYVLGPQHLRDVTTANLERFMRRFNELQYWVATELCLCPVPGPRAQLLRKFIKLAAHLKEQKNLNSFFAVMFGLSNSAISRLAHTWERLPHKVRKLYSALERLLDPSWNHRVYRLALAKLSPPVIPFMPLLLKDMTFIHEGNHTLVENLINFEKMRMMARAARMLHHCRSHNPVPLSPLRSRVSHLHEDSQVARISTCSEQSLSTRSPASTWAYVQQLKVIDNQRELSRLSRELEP
How it was run: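 Released BODIPY-GDP fluoresces less than Rap1-bound BODIPY-GDP; the signal is followed at 480/540 nm at 5-min intervals over 30 min, after 5 min at room temperature. Reactions contain 100 nM EPAC1, 250 nM RAP1B-BODIPY-GDP and 50 uM GDP; results are normalized to ATA and DMSO.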

[2] = target: Rap guanine nucleotide exchange factor 3 (Homo sapiens) (UniProt O95398); experiment: Confirmatory qHTS for agonist of cAMP-regulated guanine nucleotide exchange factor 3 (EPAC1) (AID 1645881); note: nearly all actives have a fitted effect of over 75% in size; note: potency is the fitted concentration of half-maximal effect;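 for activation: EPAC1 catalysed release of BODIPY-GDP from Rap1B seen as fluorescence loss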
[3] = target: Rap guanine nucleotide exchange factor 4 (Homo sapiens) (UniProt Q8WZA2); experiment: Confirmatory qHTS for agonist of cAMP-regulated guanine nucleotide exchange factor 4 (EPAC2) (AID 1645884);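 note: nucleotide exchange releases bodipy-GDP from Rap1 and this lowers its fluorescence; nearly all actives have a fitted effect of over 65% in size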; note: potency is the fitted concentration of half-maximal effect
Sequence of Rap guanine nucleotide exchange factor 4 (Homo sapiens) (Q8WZA2 whole entry, looked up): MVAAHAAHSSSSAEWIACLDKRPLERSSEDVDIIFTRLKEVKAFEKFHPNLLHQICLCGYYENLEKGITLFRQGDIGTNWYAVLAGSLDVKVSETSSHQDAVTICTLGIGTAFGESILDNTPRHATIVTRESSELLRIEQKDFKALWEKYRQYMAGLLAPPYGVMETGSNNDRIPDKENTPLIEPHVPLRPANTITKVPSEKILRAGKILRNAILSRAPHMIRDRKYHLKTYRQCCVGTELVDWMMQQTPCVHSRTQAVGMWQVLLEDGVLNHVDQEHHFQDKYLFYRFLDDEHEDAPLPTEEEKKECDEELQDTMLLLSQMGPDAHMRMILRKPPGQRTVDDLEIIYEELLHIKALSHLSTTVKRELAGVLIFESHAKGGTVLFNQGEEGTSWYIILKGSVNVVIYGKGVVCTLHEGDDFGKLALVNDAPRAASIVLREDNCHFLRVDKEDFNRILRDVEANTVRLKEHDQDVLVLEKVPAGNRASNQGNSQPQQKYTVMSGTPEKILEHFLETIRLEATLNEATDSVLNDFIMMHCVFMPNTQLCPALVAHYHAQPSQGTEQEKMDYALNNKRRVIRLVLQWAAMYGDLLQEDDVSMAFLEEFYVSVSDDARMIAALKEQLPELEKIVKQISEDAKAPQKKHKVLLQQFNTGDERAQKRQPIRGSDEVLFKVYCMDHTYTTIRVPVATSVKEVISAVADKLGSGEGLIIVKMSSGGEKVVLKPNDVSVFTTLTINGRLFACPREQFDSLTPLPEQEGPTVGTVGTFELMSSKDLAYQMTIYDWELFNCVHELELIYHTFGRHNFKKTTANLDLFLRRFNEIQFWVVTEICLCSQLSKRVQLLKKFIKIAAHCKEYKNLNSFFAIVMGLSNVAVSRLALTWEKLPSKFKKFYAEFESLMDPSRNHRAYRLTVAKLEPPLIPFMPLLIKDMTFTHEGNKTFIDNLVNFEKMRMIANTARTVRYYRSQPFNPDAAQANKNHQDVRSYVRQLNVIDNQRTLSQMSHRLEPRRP

[4] = target: Rap guanine nucleotide exchange factor 3 (Homo sapiens) (UniProt O95398); experiment: Counterscreen qHTS for antagonist of cAMP-regulated guanine nucleotide exchange factor 3 (EPAC1) (AID 1645888)
How it was run: (§1)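 Rap1B-BODIPY-GDP 250 nM + GDP 50 uM; cpds 7-pt, final 9.74 nM–152 uM (activator mode) or from 7.32 nM upwards (inhibitor mode); RT; FI 480/540 nm at 5 and 30 min, then ± cAMP, reread.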

[5] = target: Rap guanine nucleotide exchange factor 3 (Homo sapiens) (UniProt O95398); experiment: Counterscreen qHTS for agonist of cAMP-regulated guanine nucleotide exchange factor 3 (EPAC1) (AID 1645889); note: nearly all actives have a fitted effect of over 40% in size; note: potency is the fitted concentration of half-maximal effect
How it was run: as §1

Row | SMILES | Potency [1] | Potency [2] | Potency [3] | Potency [4] | Potency [5] | activation [3] | activity change, negative = inhibition [4] | activation [5]
1 | OC[C@@H]1[C@@H](c2ccc(F)cc2)C(c2cccc(Cl)c2)=NN1c1ccccc1 | inactive | inactive | inactive | inactive | 12.6 µM (active) |  |  | 
2 | O=[N+]([O-])c1ccc2nc(NS(=O)(=O)c3ccc(F)cc3)sc2c1 | 42.6 µM (active) | inactive | inactive | inactive | inactive |  |  | 
3 | Cc1cccc(NC(=O)Cn2c(O)c(N=NC(=O)c3ccccc3O)c3ccccc32)c1 | 75.7 µM (active) | inactive | inactive | inactive | inactive |  |  | 
4 | Cc1ccc(NS(=O)(=O)c2cccs2)cc1S(=O)(=O)N1CCCCCC1 | inactive | inactive | inactive | inactive | inactive |  |  | 
5 | COc1cc(/C=C2/C(=O)NN(c3ccc(Cl)c(Cl)c3)C2=O)cc([N+](=O)[O-])c1O | 6.75 µM (active) | inactive | inactive | inactive | inactive |  |  | 
6 | CCOC(=O)c1c(NC(=O)/C=C/C(=O)O)sc(C)c1-c1ccc(C(C)(C)C)cc1 | 42.6 µM (active) | inactive | inactive | inactive | inactive |  |  | 
7 | CCOc1nc(-c2ccccc2)c2cc(C)ccc2n1 | inactive | inactive | inactive | inactive | inactive |  |  | 
8 | COc1ccc(-n2nnnc2C(c2ccccc2OC(F)(F)F)N2CCN(C/C=C/c3ccccc3)CC2)cc1 (stereo not given) | inactive | inactive | inactive | inactive | inactive |  |  | 
9 | CC1CCN(c2ccc3c(c2)S(=O)(=O)c2cccc(C(=O)NC4CCCCC4)c2C3=O)CC1 | inactive | 89.1 µM (active) | 100 µM (active) | inactive | 50.1 µM (active) |  |  | 
10 | CN1/C(=C\C=C(/C#N)C(=O)Nc2ccc(Cl)cc2)C(C)(C)c2ccccc21 | inactive | 100 µM (active) | 100 µM (active) | inactive | inactive |  |  | 
11 | Cc1ccc([C@H]2C(C(=O)O)=CC[C@@H](c3ccc(C(C)C)cc3)N2S(=O)(=O)c2ccc(C)cc2)cc1 | 75.7 µM (active) | inactive | inactive | inactive | inactive |  |  | 
12 | CCN(CC(=O)Nc1ccccc1C(=O)NC1CC1)Cc1cccs1 | inactive | inactive | inactive | inactive | inactive |  |  | 
13 | O=S1(=O)[C@H]2CC3O[C@]2(C[C@@H]3c2ccc(F)cc2)CN1Cc1ccc(Cl)cc1 | inactive | inactive | inactive | inactive | inactive |  |  | 
14 | O=C(O)C1=CC[C@@H](c2ccc(Cl)cc2)N(S(=O)(=O)c2ccc(Cl)cc2)[C@H]1c1ccc(Br)cc1 | 75.7 µM (active) | inactive | inactive | inactive | inactive |  |  | 
15 | Cc1ccc(N(C(=O)c2ccccc2Cl)C2=NC(C)CS2)c(C)c1 (stereo not given) | inactive | inactive |  |  |  | 5.24% [at 17.1 µM, percent relative to cAMP agonist control] | -24.5% [at 30.8 µM] | 26.9% [at 30.8 µM]
16 | Cc1ccc(NC(=O)COC(=O)c2ccccc2-c2nc3ccccc3s2)c(C)c1 | inactive | inactive | inactive | inactive | inactive |  |  | 
17 | COc1cc(/C=C2\SC(=Nc3ccc(Cl)c(C(=O)O)c3)NC2=O)c(Br)c(Br)c1O | 2.82 µM (active) | inactive |  |  |  | 9.28% [at 17.1 µM, percent relative to cAMP agonist control] | -1.87% [at 30.8 µM] | 0.17% [at 30.8 µM]
18 | CCOC(=O)C1CCCN(C(=O)c2cc(-c3ccco3)nc3ccccc23)C1 (stereo not given) | 15.1 µM (active) | inactive | inactive | inactive | inactive |  |  | 
19 | Cc1ccc(S(=O)(=O)Nc2ccc3ccccc3c2[N+](=O)[O-])cc1 | 75.7 µM (active) | inactive | inactive | inactive | inactive |  |  | 
